These results are taken from PubChem BioAssay (Tox21).

Where “and” joins values, the source holds several entries; their conditions need not be identical. Identical values can stand only once. Records with an inconclusive call do not appear. A structure can be active in one record and inactive in another. Calls of active or inactive are those of the source. Unless noted, the call rests on the fitted dose curve; in most records, active means well fitted curve in the direction sought with a large enough effect in the repeat runs; inconclusive means weak or mixed curves; inactive means no such curve, though single readings can be large; an effect the other way counts as inactive or inconclusive.

Test [1] is described as follows: qHTS assay to identify small molecule agonists of the vitamin D receptor (VDR) signaling pathway - cell viability counter screen (AID 743224). Further: on the % scale 0 is the no-effect control and ±100 the full control effect; nearly all actives have a fitted effect of over 50% in size. The method, boiled down: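 VDR-bla cells, 4 h after plating, exposed to compounds for 16 h at 37C; viability then read in the same wells as CellTiter-Glo luminescence after 30 min at room temperature, following the bla FRET read.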
Background: In qHTS, concentration-response curves come from the screen itself.

Test [2] is described as follows: qHTS assay to identify small molecule antagonists of the vitamin D receptor (VDR) signaling pathway - cell viability counter screen (AID 743225). Further: on the % scale 0 is the no-effect control and ±100 the full control effect; nearly all actives have a fitted effect of over 50% in size. Summed up:
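Parallel cytotoxicity test: VDR-UAS-bla HEK 293T, 3 nM (final) 1-alpha,25-dihydroxyvitamin D3 with test compound, 16 h, 37C. Endpoint is CellTiter-Glo luminescence in the same wells.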

A short description of test [3]: qHTS assay to identify small molecule agonists of the NFkB signaling pathway (AID 1159509; active means well fitted curve in the direction sought with a large enough effect in the signal ratio in the repeat runs, not every such curve was filed as active; the % refers to the signal ratio; further: on the % scale 0 is the no-effect control and ±100 the full control effect). The method, boiled down:
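ME-180 NFkB-bla, 2,000 cells/well, overnight plating; cpd pinned in DMSO, 5 h 37 C; B/G FRET substrate 1.5 h RT; ex 405, em 460/530 nm.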

A short description of test [4]: qHTS assay to identify small molecule agonists of the NFkB signaling pathway - cell viability counter screen (AID 1159515; calls by dose curve; further: on the % scale 0 is the no-effect control and ±100 the full control effect; nearly all actives have a fitted effect of over 55% in size). The method, boiled down: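 NFkB-bla ME-180 cells, 2,000/well, plated overnight at 37 C; compound added for 5 hr at 37 C. Viability read in the same wells as the bla reporter, by CellTiter-Glo luminescence after 30 min at room temperature.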
Test [5] in a line: qHTS assay to identify small molecule agonists of the endoplasmic reticulum stress response signaling pathway (AID 1159516; active means well fitted activation curve with a large enough effect in the signal ratio in the repeat runs, not every such curve was filed as active; the % refers to the signal ratio; further: on the % scale 0 is the no-effect control and ±100 the full control effect). Summed up: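 CellSensor ESRE-bla HeLa cells, 1,500 per well, plated overnight, then exposed to compounds for 5 hr at 37 C. Beta-lactamase reporter read with LiveBLAzer B/G FRET substrate after 2 hr at room temperature, 405 nm excitation, 460 and 530 nm emission.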

Test [6] in a line: qHTS assay to identify small molecule agonists of the endoplasmic reticulum stress response signaling pathway - cell viability counter screen (AID 1159517; calls by dose curve;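 further: HeLa cells carrying an ER stress response element beta-lactamase reporter; on the % scale 0 is the no-effect control and ±100 the full control effect; nearly all actives have a fitted effect of over 50% in size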). Summed up:
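CellTiter-Glo was added to wells already read for beta-lactamase FRET, and luminescence was recorded 30 min later. Cells: ESRE-bla HeLa, 1,500 per well, compound exposure 5 hr at 37 C.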

A short description of test [7]: qHTS assay to identify small molecule antagonists of the retinoid-related orphan receptor gamma (ROR-gamma) signaling pathway - cell viability counter screen (AID 1159520). Further: on the % scale 0 is the no-effect control and ±100 the full control effect; nearly all actives have a fitted effect of over 50% in size. The method, boiled down: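 Tet-on ROR gamma CHO cells (1,000/well) were plated 4 hr, given compounds in DMSO for 2 hr at 37 C, then induced with 1 uM final doxycycline for 16 hr. Viability was read as ATP by CellTiter-Glo luminescence after 30 min.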

Test [8] concerns the target Nuclear receptor ROR-gamma (Homo sapiens) (UniProt P51449). Kind of test: qHTS assay to identify small molecule antagonists of the retinoid-related orphan receptor gamma (ROR-gamma) signaling pathway (AID 1159521). Summed up:
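Decreased RORE-driven luciferase luminescence indicates antagonism. Tet-on RORγ CHO cells received compound, then 1 uM final doxycycline 2 h later; signal read after 16 h incubation.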

A short description of test [9]: qHTS assay to identify small molecule agonists of the AP-1 signaling pathway - cell viability counter screen (AID 1159525; calls by dose curve; further: nearly all actives have a fitted effect of over 55% in size). Summed up:
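ME-180 AP-1-bla, 2500 cells/well, Opti-MEM + 0.5% dialyzed FBS; overnight 37 °C; cpd 15-pt titration, 5 h 37 °C; CellTiter-Glo 30 min RT; luminescence read; normalised to TOAB and DMSO controls.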

A short description of test [10]: qHTS assay to identify small molecule agonists of the AP-1 signaling pathway (AID 1159526; calls by dose curve; further: on the % scale 0 is the no-effect control and ±100 the full control effect).
Test [11] deals with Retinoic acid receptor RXR-alpha (Homo sapiens) (UniProt P19793). Nature of the test: qHTS assay to identify small molecule agonists of the RXR signaling pathway (AID 1159527; calls by dose curve; further: on the % scale 0 is the no-effect control and ±100 the full control effect; nearly all actives have a fitted effect of over 35% in size). Summed up:
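16 hr incubation of compound-treated RXR-alpha-UAS-bla HEK 293T cells (2% charcoal-stripped FBS, 37 C) preceded a 2 hr room-temperature LiveBLAzer FRET substrate step and blue/green fluorescence measurement.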

Test [12] in a line: qHTS assay to identify small molecule agonists of the RXR signaling pathway - cell viability counter screen (AID 1159529). Summed up: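 In this parallel viability measure, GeneBLAzer RXR-alpha HEK 293T cells (2% charcoal-stripped FBS) were given a 5 hr preincubation, treated with compounds 16 hr at 37 C, and read by CellTiter-Glo luminescence.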
Test [13] is described as follows: qHTS assay to identify small molecule antagonists of the retinoid acid receptor (RAR) signaling pathway - cell viability counter screen (AID 1159551). Further: on the % scale 0 is the no-effect control and ±100 the full control effect; nearly all actives have a fitted effect of over 35% in size. Summed up: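 C3RL4 RARE-luciferase cells, 1,000/well, incubated overnight, then dosed with compound plus 1 uM retinol (final). After 6 hr at 37 C, viability read by CellTiter-Glo ATP luminescence following 30 min at room temperature.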

The nature of test [14]: qHTS assay to identify small molecule antagonists of the retinoic acid receptor (RAR) signaling pathway (AID 1159552). Summed up: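 C3RL4 RARE-luc cells, overnight plating; retinol 1 uM final added right after compound; 6 hr 37 C; luciferase read at 30 min RT.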
Test [15] in a line: qHTS assay to identify small molecule agonists of the retinoic acid receptor (RAR) signaling pathway (AID 1159553). Further: potency means the concentration at half of the fitted maximal effect. The following applies: C3RL4 RARE luciferase reporter, agonist, 6 h; activation: at 73.3 µM (top of the series) unless noted. The method, boiled down: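 C3RL4 RARE-luciferase cells were seeded at 1,000/well and grown overnight at 37 C, then exposed to compounds for 6 hr at 37 C, 5% CO2. Luciferase reagent was added and luminescence was read after 30 min at room temperature.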

The nature of test [16]: qHTS assay to identify small molecule antagonists of the estrogen related receptor (ERR) signaling pathway from Tox21 library - cell viability counter screen (AID 1224834). Further: nearly all actives have a fitted effect of over 30% in size. Further: potency means the concentration at half of the fitted maximal effect. The method, boiled down:
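ERR reporter cells, 2,000 per well, rested 6 h, then exposed to compound in DMSO for 17.5 hours at 37 C. Viability read as fluorescence after 30 min with CellTiter-Fluor.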

For test [17], the target named is Luciferin 4-monooxygenase (Photinus pyralis) (UniProt P08659). Nature of the test: qHTS assay to identify small molecule inhibitors of firefly luciferase (AID 1224835). Further: on the % scale 0 is the no-effect control and ±100 the full control effect; nearly all actives have a fitted effect of over 25% in size. Summed up:
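Quantitative HTS format; KM concentrations of both substrates. Purified P. pyralis FLuc activity quantified from luminescence images.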

A short description of test [18]: qHTS assay to identify small molecule agonists of the constitutive androstane receptor (CAR) signaling pathway - cell viability counter screen (AID 1224836). Further: on the % scale 0 is the no-effect control and ±100 the full control effect; nearly all actives have a fitted effect of over 45% in size. Summed up:
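Using CellTiter-Fluor, viability of HepG2 cells harbouring hCAR and CYP2B6-2.2kb was measured following 23 h incubation with a 15-concentration compound series plus PK11195 (0.75 uM final).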

A short description of test [19]: qHTS assay to identify small molecule antagonists of the estrogen related receptor (ERR) signaling pathway - cell viability counter screen (AID 1224818). Further: on the % scale 0 is the no-effect control and ±100 the full control effect. The method, boiled down:
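ERR cells, 2,000 per well, compound added after 6 h and incubated 17.5 h at 37 C. Viability read by CellTiter-Fluor fluorescence after a further 30 min at 37 C.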

Test [20] is described as follows: qHTS assay to identify small molecule antagonists of the estrogen related receptor signaling pathway with the pleiotropic PPARgamma coactivator (PGC) cell viability counter screen (AID 1224822; further: on the % scale 0 is the no-effect control and ±100 the full control effect). Summed up: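 PGC/ERR cells rested 6 h, then compound-treated 17.5 h at 37 C. CellTiter-Fluor added for 30 min at 37 C, viability measured by fluorescence intensity.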

Sequence of Luciferin 4-monooxygenase (Photinus pyralis) (P08659 whole entry, looked up): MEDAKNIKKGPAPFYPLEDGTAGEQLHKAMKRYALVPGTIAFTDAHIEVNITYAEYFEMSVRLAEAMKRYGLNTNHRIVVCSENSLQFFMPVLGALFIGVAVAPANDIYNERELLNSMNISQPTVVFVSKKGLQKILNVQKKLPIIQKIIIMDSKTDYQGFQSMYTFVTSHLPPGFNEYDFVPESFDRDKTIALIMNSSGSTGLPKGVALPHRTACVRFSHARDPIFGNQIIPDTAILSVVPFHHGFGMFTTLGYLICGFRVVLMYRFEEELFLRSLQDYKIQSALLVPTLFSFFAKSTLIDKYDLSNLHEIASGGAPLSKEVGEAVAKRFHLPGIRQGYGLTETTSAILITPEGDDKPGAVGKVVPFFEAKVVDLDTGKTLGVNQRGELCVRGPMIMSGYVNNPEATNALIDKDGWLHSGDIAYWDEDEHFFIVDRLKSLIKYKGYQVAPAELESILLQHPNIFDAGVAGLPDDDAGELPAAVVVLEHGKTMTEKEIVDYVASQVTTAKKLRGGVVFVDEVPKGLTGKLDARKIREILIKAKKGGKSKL
Sequence of Retinoic acid receptor RXR-alpha (Homo sapiens) (P19793 whole entry, looked up): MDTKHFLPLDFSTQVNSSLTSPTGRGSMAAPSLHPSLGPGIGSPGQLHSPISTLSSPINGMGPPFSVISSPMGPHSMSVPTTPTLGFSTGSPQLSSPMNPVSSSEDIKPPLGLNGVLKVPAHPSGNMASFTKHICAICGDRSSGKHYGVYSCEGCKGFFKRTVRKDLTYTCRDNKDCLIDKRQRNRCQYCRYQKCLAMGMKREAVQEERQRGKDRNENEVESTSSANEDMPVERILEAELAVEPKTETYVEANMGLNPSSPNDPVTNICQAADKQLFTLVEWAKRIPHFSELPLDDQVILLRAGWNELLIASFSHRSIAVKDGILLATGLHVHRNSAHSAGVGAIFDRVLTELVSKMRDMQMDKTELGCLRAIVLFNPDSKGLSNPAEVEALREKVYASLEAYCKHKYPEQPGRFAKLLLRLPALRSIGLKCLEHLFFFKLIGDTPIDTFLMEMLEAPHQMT

`CC1C=[C-]C=C1.[C-]#[O+].[C-]#[O+].[C-]#[O+].[Mn]`: the compound was called inactive in [1], in [2], in test [3], in [4], in test [5] and in [6]. The compound was classed as inactive in [13]. Moreover, the Potency result in test [7], in test [8], in [9], in [10], in test [11] and in test [12] was “inactive” in each case. Moreover, the Potency entry in test [14], in test [15] and in [16] was “inactive” throughout.
Take `CCCC1COC(Cn2cncn2)(c2ccc(Cl)cc2Cl)O1` (stereo not drawn): the compound was called inactive in test [1], in test [2], in test [3], in test [4], in test [5] and in test [6]. Further, the call in test [13] was inactive. For the same compound, the Potency entry in test [7], in [9], in [10], in [12], in test [14] and in test [15] was “inactive” throughout. Moreover, the Potency result in [17] and in [18] was “inactive” each time. In addition, the Potency in test [16] is 49.4 µM (active) and 54.5 µM (active).
In the case of `NCC(O)c1ccc(O)cc1` (stereo not drawn), the result in test [1], in [2], in test [3], in test [4], in test [5] and in test [6] was inactive. Further, the compound was classed as inactive in [13], in test [19] and in test [20]. Moreover, the Potency entry in [7], in test [8], in [10], in [11], in [12] and in test [14] was “inactive” each time. The Potency result in [15], in test [16], in [17] and in [18] was “inactive” each time.
`COc1ccc2c3c1O[C@H]1[C@@H](O)C=C[C@H]4[C@@H](C2)N(C)CC[C@@]341`: the result in [1], in [2], in [3], in test [4], in test [5] and in [6] was inactive. Also, the outcome in test [13] was inactive. Further, the Potency result in test [7], in [9], in test [10], in test [11] and in test [12] was “inactive” throughout. For the same compound, in test [16], the Potency was 42.6 µM (active) and inactive.
As to `CCCN(CCC)c1c([N+](=O)[O-])cc(C(F)(F)F)cc1[N+](=O)[O-]`, the call in test [1], in [3], in [4], in [5], in test [6] and in [13] was inactive. For the same compound, the Potency entry in test [7], in test [8], in [10], in test [12], in test [16] and in test [17] was “inactive” throughout. For the same compound, the Potency result in test [18] was “inactive”.
Take `O=c1[nH]c2ccccc2c(=O)o1`: the result in test [1], in test [2], in test [3], in [4], in test [5] and in [6] was inactive. For the same compound, the result in test [13] was inactive. Besides, the Potency result in test [7], in [9], in test [10], in [11], in test [12] and in test [14] was “inactive” throughout. Besides, the Potency result in test [15], in test [16] and in test [18] was “inactive” in each case.
`C=C(C)CCl`: the call in [1], in test [2], in test [3], in [4], in test [5] and in test [6] was inactive. Also, the call in test [13] was inactive. For the same compound, the Potency result in test [7], in test [9], in test [10], in test [12], in test [16] and in test [17] was “inactive” each time. For the same compound, in test [18], the Potency entry is “inactive”. Further, in test [11], the activation was 1.01% [at 6.98 µM] (inactive).
For the compound `CON(C)C(=O)Nc1ccc(Cl)c(Cl)c1`, the result in test [1], in test [3], in test [4], in [5], in [6] and in [13] was inactive. Further, the Potency result in [7], in test [8], in test [10], in test [11], in test [12] and in test [14] was “inactive” throughout. Further, the Potency result in [16] and in [18] was “inactive” in each case. The Potency in test [15] was 24.3 µM (active).
